Source: PubChem BioAssay (Tox21)
Inconclusive results are not listed. The source made the active and inactive calls. Unless noted, the call rests on the fitted dose curve; in most records, active means well fitted curve in the direction sought with a large enough effect in the repeat runs; inconclusive means weak or mixed curves; inactive means no such curve, though single readings can be large; an effect the other way counts as inactive or inconclusive.

How the values were obtained:
[1] = molecular target: Aryl hydrocarbon receptor (Homo sapiens) (UniProt P35869); test: qHTS assay to identify small molecule that activate the aryl hydrocarbon receptor (AhR) signaling pathway (AID 743085); details: HepG2 AhR-luc (HG2L7.5c1), luciferase, 24 h; series mostly up to 70.3 µM; further: nearly all actives have a fitted effect of over 15% in size; further: potency means the concentration at half of the fitted maximal effect;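 on activation: HG2L7.5c1 human HepG2 liver cells with stably integrated DRE-driven firefly reporter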
Method in brief: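 Reporter assay in engineered HepG2 line HG2L7.5c1, whose plasmid carries twenty dioxin responsive elements upstream of firefly luciferase. Treatment lasted 24 h at 37C; ONE-Glo luminescence gauged induction.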

[2] = molecular target: Peroxisome proliferator-activated receptor gamma (Homo sapiens) (UniProt P37231); test: qHTS assay to identify small molecule agonists of the peroxisome proliferator-activated receptor gamma (PPARg) signaling pathway (AID 743094; active means well fitted activation curve with a large enough effect in the signal ratio in the repeat runs, not every such curve was filed as active; the % refers to the signal ratio); details: HEK293H PPARg-UAS-bla, beta-lactamase FRET ratio, 17 h; series mostly up to 57 µM
Method in brief: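 Compounds dissolved in DMSO were added to PPARg UAS-bla HEK293H cells for 17 h at 37C, and reporter expression was quantified by fluorescence intensity after 1 h with LiveBLAzer B/G FRET substrate.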

[3] = molecular target: Peroxisome proliferator-activated receptor gamma (Homo sapiens) (UniProt P37231); test: qHTS assay to identify small molecule antagonists of the peroxisome proliferator-activated receptor gamma (PPARg) signaling pathway (AID 743191; calls by dose curve; further: nearly all actives have a fitted effect of over 30% in size); details: HEK293H PPARg-UAS-bla, beta-lactamase ratio, antagonist, 17 h; series mostly up to 62.6 µM
Method in brief: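 GeneBLAzer PPARg UAS-bla HEK293H cells, 5 h post-plating, exposed to compounds 17 h at 37C. LiveBLAzer B/G FRET substrate added for 1 h at room temperature; beta-lactamase reporter read by fluorescence intensity.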

[4] = qHTS assay to identify small molecule antagonists of the peroxisome proliferator-activated receptor gamma (PPARg) signaling pathway - cell viability counter screen (AID 743194); details: PPARg-bla HEK293H viability, CellTiter-Glo luminescence, 17 h, co-treated with 50 nM rosiglitazone; series mostly up to 62.6 µM; further: nearly all actives have a fitted effect of over 55% in size; further: potency means the concentration at half of the fitted maximal effect
Method in brief: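 Cytotoxicity counter screen in PPARg-bla HEK293H cells, same wells as reporter assay. Compounds plus 50 nM rosiglitazone (final) for 17 h at 37 C, then viability read by CellTiter-Glo luminescence.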

[5] = qHTS assay for small molecule activators of the heat shock response signaling pathway - cell viability counter screen (AID 743209); details: HSE-bla HeLa viability, CellTiter-Glo luminescence, 5 h; series mostly up to 62.6 µM; further: nearly all actives have a fitted effect of over 50% in size
Method in brief: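 Readout: CellTiter-Glo luminescence, 30 min at room temperature. System: HSE-bla HeLa cells, 1500/well, plated overnight. Treatment: compounds in DMSO, 5 h at 37 C.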

[6] = qHTS assay for small molecule activators of the heat shock response signaling pathway (AID 743210; active means well fitted activation curve with a large enough effect in the signal ratio in the repeat runs, with a control signal flat, not every such curve was filed as active; the % refers to the signal ratio;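 further: HeLa cells with beta-lactamase reporter driven by heat shock elements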); details: HeLa HSE-bla reporter, beta-lactamase ratio, 5 h; series mostly up to 62.6 µM
Method in brief: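 Quantitative high-throughput format using an engineered HeLa line in which heat shock response elements drive beta-lactamase; after 5 h with compound, cells received a B/G FRET substrate and fluorescence was read.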

[7] = qHTS assay to identify small molecule agonists of the peroxisome proliferator-activated receptor delta (PPARd) signaling pathway - cell viability counter screen (AID 743211); details: PPARd-bla HEK293H viability, CellTiter-Glo luminescence, 17 h; series mostly up to 62.6 µM; further: nearly all actives have a fitted effect of over 55% in size; further: potency means the concentration at half of the fitted maximal effect
Method in brief: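 Multiplexed format: after the 2 h room-temperature LiveBLAzer B/G FRET step, CellTiter-Glo was added to the same wells. Luminescence after 30 min gave cell viability; compound exposure was 17 h at 37C.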

[8] = molecular target: Peroxisome proliferator-activated receptor delta (Homo sapiens) (UniProt Q03181); test: qHTS assay to identify small molecule agonists of the peroxisome proliferator-activated receptor delta (PPARd) signaling pathway (AID 743212; calls by dose curve); details: HEK293H PPARd-UAS-bla, beta-lactamase FRET ratio, 17 h; series mostly up to 62.6 µM
Method in brief: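 Quantitative high-throughput agonist screen in a HEK293H beta-lactamase reporter line under UAS control. Compounds in DMSO, at 37 C. Fluorescence read after 2 h with FRET substrate at room temperature.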

[9] = qHTS assay to identify small molecule agonists of the farnesoid-X-receptor (FXR) signaling pathway - cell viability counter screen (AID 743218); details: FXR-bla HEK293T viability, CellTiter-Glo luminescence, 16 h; series mostly up to 62.6 µM; further: nearly all actives have a fitted effect of over 45% in size
Method in brief: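 Parallel cytotoxicity test: compound-treated (16 h, 37 C) HEK 293T FXR-bla reporter cells were lysed with CellTiter-Glo and luminescence recorded.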

[10] = qHTS assay to identify small molecule antagonists of the farnesoid-X-receptor (FXR) signaling pathway - cell viability counter screen (AID 743221; active means well fitted cell-killing curve with a large enough effect in the repeat runs, not every such curve was filed as active; further: nearly all actives have a fitted effect of over 50% in size); details: FXR-bla HEK293T viability, CellTiter-Glo luminescence, 16 h; series mostly up to 62.6 µM
Method in brief: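 CellTiter-Glo, 30 min RT, luminescence; same wells as the LiveBLAzer FRET read. Cells: FXR-UAS-bla HEK 293T. Treatment: compound with chenodeoxycholic acid 50 uM final, 16 h at 37 C.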

[11] = molecular target: Vitamin D3 receptor (Homo sapiens) (UniProt P11473); test: qHTS assay to identify small molecule agonists of the vitamin D receptor (VDR) signaling pathway (AID 743222; calls by dose curve); details: HEK293T VDR-UAS-bla, beta-lactamase FRET ratio, 16 h; series mostly up to 63.5 µM
Method in brief: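 In VDR-bla cells, compound-induced beta-lactamase expression is quantified by FRET substrate fluorescence. Treatment lasts 16 h at 37C; substrate develops 2 h at room temperature.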

[12] = qHTS assay to identify small molecule that activate the aryl hydrocarbon receptor (AhR) signaling pathway - cell viability counter screen (AID 743086); details: HepG2-AhR-luc viability, CellTiter-Fluor, 24 h; series mostly up to 70.3 µM; further: nearly all actives have a fitted effect of over 45% in size; further: potency means the concentration at half of the fitted maximal effect
Method in brief: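 HepG2-AhR-luc (HG2L7.5c1) cells, 4000/well, treated 24 h at 37 C with compound; viability measured as CellTiter-Fluor fluorescence after 30 min in the same wells as the luciferase read.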

[13] = qHTS assay for small molecule agonists of the antioxidant response element (ARE) signaling pathway (AID 743202; active means well fitted activation curve with a large enough effect in the signal ratio in the repeat runs, not every such curve was filed as active; the % refers to the signal ratio; further: potency means the concentration at half of the fitted maximal effect); details: HepG2 ARE-bla reporter, beta-lactamase FRET, 16 h; series mostly up to 73.3 µM
Method in brief: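 Agonist mode reporter screen: HepG2 cells with ARE-controlled beta-lactamase are incubated with test compounds for 16 h at 37 C, and beta-lactamase activity is measured as fluorescence of cleaved B/G FRET substrate.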

[14] = qHTS assay for small molecule agonists of the antioxidant response element (ARE) signaling pathway - cell viability counter screen (AID 743203; calls by dose curve; further: nearly all actives have a fitted effect of over 55% in size; further: potency means the concentration at half of the fitted maximal effect); details: ARE-bla HepG2 viability, CellTiter-Glo luminescence, 16 h; series mostly up to 73.3 µM
Method in brief: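 Following 16 hrs of compound treatment at 37C, HepG2 cells with an ARE-controlled beta-lactamase gene were lysed with CellTiter-Glo. Luminescence was read after 30 min at room temperature.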

[15] = qHTS assay to identify small molecule antagonists of the peroxisome proliferator-activated receptor delta (PPARd) signaling pathway - cell viability counter screen (AID 743213); details: PPARd-bla HEK293H viability, CellTiter-Glo luminescence, 17 h; series mostly up to 62 µM; further: nearly all actives have a fitted effect of over 50% in size; further: potency means the concentration at half of the fitted maximal effect
Method in brief: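 HEK293H PPARd UAS-bla cells, 5 h pre-incubation, compound + L165041 300 nM final, 17 h 37 C; B/G FRET substrate 2 h RT; then CellTiter-Glo 30 min RT, luminescence.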

[16] = molecular target: Peroxisome proliferator-activated receptor delta (Homo sapiens) (UniProt Q03181); test: qHTS assay to identify small molecule antagonists of the peroxisome proliferator-activated receptor delta (PPARd) signaling pathway (AID 743215; active means well fitted inhibition curve with a large enough effect in the signal ratio in the repeat runs, not every such curve was filed as active; the % refers to the signal ratio;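 further: cells stimulated with agonist L165041 at 300 nM final during compound exposure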); details: HEK293H PPARd-UAS-bla, beta-lactamase FRET ratio, antagonist, 17 h; series mostly up to 62 µM
Method in brief: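 HEK293H UAS-bla, PPARd; agonist L165041 300 nM final with cpd in DMSO; 37 C 17 h; FRET substrate, RT 2 h; fluorescence intensity.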

[17] = molecular target: Bile acid receptor (Homo sapiens) (UniProt Q96RI1); test: qHTS assay to identify small molecule antagonists of the farnesoid-X-receptor (FXR) signaling pathway (AID 743217; active means well fitted inhibition curve with a large enough effect in the signal ratio in the repeat runs, not every such curve was filed as active; the % refers to the signal ratio); details: HEK293T FXR-UAS-bla, beta-lactamase ratio, CDCA-stimulated, 16 h; series mostly up to 62.6 µM
Method in brief: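 GeneBLAzer FXR-UAS-bla HEK 293T, CDCA-stimulated (50 uM final). Compound treatment 16 h, 37 °C. Detection: beta-lactamase cleavage of B/G FRET substrate, fluorescence.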

[18] = molecular target: Bile acid receptor (Homo sapiens) (UniProt Q96RI1); test: qHTS assay to identify small molecule agonists of the farnesoid-X-receptor (FXR) signaling pathway (AID 743220; active means well fitted activation curve with a large enough effect in the signal ratio in the repeat runs, not every such curve was filed as active; the % refers to the signal ratio); details: HEK293T FXR-UAS-bla, beta-lactamase FRET ratio, 16 h; series mostly up to 62.6 µM
Method in brief: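 Beta-lactamase reporter under UAS control in GeneBLAzer FXR HEK 293T cells (5000/well) measured with LiveBLAzer FRET substrate after 2 h at room temperature. Compound exposure lasted 16 h at 37C.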

[19] = molecular target: Vitamin D3 receptor (Homo sapiens) (UniProt P11473); test: qHTS assay to identify small molecule antagonists of the vitamin D receptor (VDR) signaling pathway (AID 743223; active means well fitted inhibition curve with a large enough effect in the signal ratio in the repeat runs, not every such curve was filed as active; the % refers to the signal ratio; further: potency means the concentration at half of the fitted maximal effect); details: VDR-UAS-bla HEK293T, beta-lactamase FRET ratio, 16 h; series mostly up to 61 µM
Method in brief: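 After VDR-bla cells are plated and left 4 h at 37C, DMSO-dissolved compounds and 3 nM (final) calcitriol agonist are added. Incubation continues 16 h at 37C; FRET beta-lactamase substrate then develops 2 h at room temperature.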

Measured: Potency

Vitamin D3 receptor (Homo sapiens), sequence (P11473 whole entry, looked up): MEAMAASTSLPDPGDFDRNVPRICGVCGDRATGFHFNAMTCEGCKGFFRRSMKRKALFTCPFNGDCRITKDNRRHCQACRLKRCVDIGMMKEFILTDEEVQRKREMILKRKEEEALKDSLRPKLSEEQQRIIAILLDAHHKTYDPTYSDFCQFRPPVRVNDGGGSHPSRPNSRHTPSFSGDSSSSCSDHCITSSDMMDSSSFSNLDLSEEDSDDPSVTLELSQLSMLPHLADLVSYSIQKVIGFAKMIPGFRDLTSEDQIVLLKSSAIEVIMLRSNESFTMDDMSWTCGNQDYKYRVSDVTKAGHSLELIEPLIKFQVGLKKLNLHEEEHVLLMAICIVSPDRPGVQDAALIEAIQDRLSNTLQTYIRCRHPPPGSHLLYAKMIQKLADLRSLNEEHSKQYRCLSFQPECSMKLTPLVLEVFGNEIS
Peroxisome proliferator-activated receptor gamma (Homo sapiens), sequence (P37231 whole entry, looked up): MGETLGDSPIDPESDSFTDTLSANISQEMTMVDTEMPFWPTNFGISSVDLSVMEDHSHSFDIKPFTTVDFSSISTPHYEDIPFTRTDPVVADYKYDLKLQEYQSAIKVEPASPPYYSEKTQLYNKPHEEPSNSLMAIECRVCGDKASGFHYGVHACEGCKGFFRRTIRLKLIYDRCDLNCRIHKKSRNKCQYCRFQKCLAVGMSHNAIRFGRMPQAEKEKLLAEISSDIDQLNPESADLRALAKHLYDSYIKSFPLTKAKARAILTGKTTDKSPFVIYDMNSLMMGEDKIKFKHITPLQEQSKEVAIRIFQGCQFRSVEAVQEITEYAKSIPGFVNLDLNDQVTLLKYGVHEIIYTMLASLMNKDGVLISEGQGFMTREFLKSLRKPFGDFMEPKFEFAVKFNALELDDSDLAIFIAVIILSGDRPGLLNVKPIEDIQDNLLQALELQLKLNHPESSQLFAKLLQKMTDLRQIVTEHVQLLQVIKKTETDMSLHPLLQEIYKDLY
Peroxisome proliferator-activated receptor delta (Homo sapiens), sequence (Q03181 whole entry, looked up): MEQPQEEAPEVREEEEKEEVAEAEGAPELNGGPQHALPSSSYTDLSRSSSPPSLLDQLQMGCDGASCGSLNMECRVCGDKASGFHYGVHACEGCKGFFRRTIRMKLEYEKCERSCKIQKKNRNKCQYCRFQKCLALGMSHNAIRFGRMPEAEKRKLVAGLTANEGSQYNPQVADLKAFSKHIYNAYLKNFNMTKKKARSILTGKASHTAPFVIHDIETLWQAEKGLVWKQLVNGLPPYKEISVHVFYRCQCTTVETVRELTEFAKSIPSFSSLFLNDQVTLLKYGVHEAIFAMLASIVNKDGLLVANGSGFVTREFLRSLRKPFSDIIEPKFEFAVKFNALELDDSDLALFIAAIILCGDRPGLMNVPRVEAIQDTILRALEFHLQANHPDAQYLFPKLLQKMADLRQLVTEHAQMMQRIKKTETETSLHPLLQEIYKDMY
Aryl hydrocarbon receptor (Homo sapiens), sequence (P35869 whole entry, looked up): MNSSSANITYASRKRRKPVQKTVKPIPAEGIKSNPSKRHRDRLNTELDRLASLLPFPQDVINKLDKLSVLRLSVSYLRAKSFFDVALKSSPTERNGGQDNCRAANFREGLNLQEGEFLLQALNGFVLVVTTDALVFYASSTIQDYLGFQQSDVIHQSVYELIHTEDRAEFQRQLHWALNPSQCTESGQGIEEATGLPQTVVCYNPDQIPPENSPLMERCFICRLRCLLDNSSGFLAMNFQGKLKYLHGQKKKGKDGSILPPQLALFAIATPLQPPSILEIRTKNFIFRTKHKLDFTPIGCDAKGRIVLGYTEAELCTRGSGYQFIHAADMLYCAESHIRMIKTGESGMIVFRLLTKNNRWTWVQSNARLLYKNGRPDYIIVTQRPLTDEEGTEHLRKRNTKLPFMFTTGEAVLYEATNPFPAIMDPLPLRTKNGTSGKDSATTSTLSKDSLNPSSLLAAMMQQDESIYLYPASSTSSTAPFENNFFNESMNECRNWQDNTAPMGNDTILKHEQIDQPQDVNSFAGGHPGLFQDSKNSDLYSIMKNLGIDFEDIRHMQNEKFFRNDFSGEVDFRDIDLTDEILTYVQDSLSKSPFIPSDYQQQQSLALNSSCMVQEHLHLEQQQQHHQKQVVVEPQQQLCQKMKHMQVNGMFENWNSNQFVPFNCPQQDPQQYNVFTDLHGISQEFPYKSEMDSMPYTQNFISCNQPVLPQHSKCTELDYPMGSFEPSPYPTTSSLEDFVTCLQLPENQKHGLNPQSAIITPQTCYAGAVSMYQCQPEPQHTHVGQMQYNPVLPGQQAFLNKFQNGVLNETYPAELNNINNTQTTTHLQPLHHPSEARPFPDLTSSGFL
Bile acid receptor (Homo sapiens), sequence (Q96RI1 whole entry, looked up): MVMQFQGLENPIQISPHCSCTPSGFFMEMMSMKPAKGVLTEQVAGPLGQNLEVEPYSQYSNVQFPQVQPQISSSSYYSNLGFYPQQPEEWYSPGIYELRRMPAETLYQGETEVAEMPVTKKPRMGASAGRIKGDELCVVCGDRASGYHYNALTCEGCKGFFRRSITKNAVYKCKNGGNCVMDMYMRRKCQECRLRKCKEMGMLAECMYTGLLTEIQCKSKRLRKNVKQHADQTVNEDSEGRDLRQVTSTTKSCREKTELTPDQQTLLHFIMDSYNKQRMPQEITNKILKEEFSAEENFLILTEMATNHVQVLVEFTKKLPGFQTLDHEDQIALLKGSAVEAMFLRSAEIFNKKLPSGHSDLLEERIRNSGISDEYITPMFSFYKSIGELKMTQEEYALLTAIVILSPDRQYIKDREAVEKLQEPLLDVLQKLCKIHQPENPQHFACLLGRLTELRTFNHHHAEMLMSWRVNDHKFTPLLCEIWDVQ

O=[N+]([O-])c1ccc(Nc2ccc(Nc3ccccc3)c(S(=O)(=O)O)c2)c([N+](=O)[O-])c1
not listed: [12] | [13] | [14] | [15] | [16] | [17] | [18] | [19]
inactive: all other assays above

CN(C(=O)CN(CCO)CC(=O)N(C)C(C)(C)Cc1ccccc1)C(C)(C)Cc1ccccc1
not listed: [1] | [2] | [3] | [6] | [7] | [9] | [11]
inactive: all other assays above

CC(C)C[C@H](NC(=O)[C@H](CCc1ccccc1)NC(=O)CN1CCOCC1)C(=O)N[C@@H](Cc1ccccc1)C(=O)N[C@@H](CC(C)C)C(=O)[C@@]1(C)CO1
inactive: [1] | [5]
active: [12] 0.0473 µM | [13] 0.0668 µM | [14] 3.76 µM | [7] 0.237 µM

O=c1cc(-c2ccccc2)oc2cc(O)cc(O)c12
active: [1] 12.2 µM
inactive: [4] | [14] | [15] | [10]

OC1(c2ccccc2)CCNCC1
not listed: [1] | [2] | [4] | [8] | [12] | [16] | [17] | [18]
inactive: all other assays above

CC(C)=CCC/C(C)=C/CC/C(C)=C/C(=O)OCC(=O)[C@@]1(O)CC[C@H]2[C@@H]3CCC4=CC(=O)C=C[C@]4(C)[C@H]3[C@@H](O)C[C@@]21C
inactive: [5]
active: [7] 23.7 µM

CCCC(C(=O)OCCN(CC)CC)(c1ccccc1)c1ccccc1
active: [7] 29.8 µM
inactive: [1] | [4] | [14] | [5] | [8] | [16] | [9] | [18] | [10] | [11]

C[C@H]1C[C@H](O)c2ccsc2S1(=O)=O
inactive: [13] | [14] | [5] | [6] | [8] | [16] | [9] | [10]

CN1C(=O)N(c2ccccc2Br)Cc2cnc(Nc3ccc4c(c3)OCC(CO)O4)nc21 (centres undefined)
active: [4] 49 µM | [7] 1.1 µM | [15] 11 µM | [19] 13.8 µM
inactive: [5] | [11]

CC(C)(C)CC(=O)OCC(=O)[C@@]1(O)CC[C@H]2[C@@H]3CCC4=CC(=O)C=C[C@]4(C)[C@H]3[C@@H](O)C[C@@]21C
inactive: [13] | [14] | [5] | [15] | [9] | [10] | [11]

CCCCN(CCCC)C(C(N)=O)c1ccc(OC)cc1 (centres undefined)
inactive: [4] | [13] | [5] | [6] | [7] | [8] | [15] | [16] | [9] | [10]
